The text below walks through data of PubChem BioAssay (Tox21).

The structures appear in SMILES notation. Records with an inconclusive call do not appear. A number with no mark means an inactive call. Calls of active or inactive are those of the source. Calls follow the shape of the dose curve; as a rule, active = well fitted cell-killing curve with a large enough effect in the repeat runs; inconclusive = weak or mixed curves, or effect the other way; inactive = flat fitted curve, though single readings scatter.
% is scaled to controls: 0 for no effect and ±100 for the full control effect.

The experiment in a line: qHTS assay to identify small molecule agonists of the TGF-beta/Smad signaling pathway - cell viability counter screen (AID 1346829). Also: top concentration of the series differs between compounds; nearly all actives have a fitted effect of over 45% in size. Particulars: SBE-bla HEK293T viability, CellTiter-Glo luminescence, 5 h; series mostly up to 76.8 µM. An excerpt:
National Center for Advancing Translational Sciences [NCATS]
NIH Chemical Genomics Center [NCGC]
U.S. Environmental Protection Agency [EPA]
National Institutes of Environmental Health Sciences [NIEHS]
National Toxicology Program [NTP]
U.S. Food and Drug Administration [FDA]
Transforming growth factor beta (TGF-beta) superfamily consists of a large number of structurally related dimeric proteins that act as hormones or local mediators in regulating a wide range of biological functions. This superfamily includes TGF-betas themselves, the bone morphogenetic proteins (BMPs) and the activins. These ligands induce oligomerization of serine/threonine receptor kinases and phosphorylate the cytoplasmic signaling molecules of Smad protein family. CellSensor SBE-bla HEK 293T cell line (Life Technologies, Carlsbad, CA), responsive to TGF-beta was used to screen Tox21 10K compound library for identification of agonists/antagonists of the Smad signaling pathway. This cell line contains a beta-lactamase reporter gene under control of the Smad binding element (SBE) stably integrated into HEK 293T cells. Also cytotoxicity of the compounds was tested in parallel by measuring the cell viability using CellTiter-Glo assay system in the same wells.
Tox21 Assay Protocol Summary:
SBE-bla HEK 293T cells were dispensed at 4,000/well in 6 uL of assay medium into black wall/clear-bottom 1536-well plates using a Multidrop Combi (ThermoFisher Scientific, Waltham, MA) dispenser. After the assay plates were incubated at 37 C and 5% CO2 for an overnight, 23 nL of compounds dissolved in DMSO, positive controls or DMSO only was transferred to the assay plate by a Pintool station (Kalypsys, San Diego, CA). The assay plates were incubated at 37 C and 5% CO2 for 5 hr. One uL of LiveBLAzer B/G FRET substrate (Life Technologies) was added using a Flying Reagent Dispenser (FRD, Aurora Discovery, San Diego, CA) and the plates were incubated at room temperature for 2 hr. Fluorescence intensity (405 nm excitation, 460 nm and 530 nm emissions) was measured using an Envision plate reader (PerkinElmer, Shelton, CT). For cytotoxicity read, 4 uL of CellTiter-Glo reagent (Promega Corporation, Madison, WI) was added to each well of the assay plates using FRD. After 30min incubation at room temperature, the luminescence intensity was measured using ViewLux plate reader (PerkinElmer).
For orientation: qHTS replaces the single test concentration by a dilution series.
With `OCC(CO)(CO)COCC(CO)(CO)CO`, the result was inactive. For `CCCCC1CCCCC(=O)O1` (stereo not given), the result was inactive. Still for that read-out and setting: the value for `CNC(=O)c1c(I)c(NC(=O)CCCCC(=O)Nc2c(I)c(C(=O)O)c(I)c(C(=O)NC)c2I)c(I)c(C(=O)O)c1I` was “inactive”. Same read-out and setting: the value for `Oc1ccc2c(c1)OC[C@@H](N1CCC(O)(c3ccc(F)cc3)CC1)[C@H]2O` was “inactive”; that for `CCCOCC(C)OCC(C)O` (stereo not given) was “inactive”. For `O=C1C(CCS(=O)c2ccccc2)C(=O)N(c2ccccc2)N1c1ccccc1` (stereo not given), the result was inactive. Same read-out and setting: in the case of `NC(=O)c1ncn([C@@H]2O[C@H](CO)[C@@H](O)[C@H]2O)c1O` it was “inactive”. Regarding `CCCc1ccc(N)cc1`, the outcome was inactive. For the compound `CCC(=O)c1cccc(Cl)c1`, the compound was called inactive. Take `CN(C)CCOC(c1ccc(Cl)cc1)c1ccccn1` (stereo not given): the outcome was inactive. Consider `CCN1CCN(c2cc3c(cc2F)c(=O)c(C(=O)O)cn3C2CC2)CC1`, for which the result was inactive.

Consider `COC(=O)CCCCCCCCC(=O)OC`, for which the call was inactive.

With `CCCc1ccccc1O`, the call was inactive. For the compound `Cn1ccc2cc3c(cc21)CCN3C(=O)Nc1cccnc1`, the activity change, negative = cytotoxicity was -1.62% [at 15.8 µM]. As for `COc1ccc(N=[N+]([O-])c2ccc(OC)cc2)cc1`, the compound was classed as inactive. On the same count and under the same terms, in the case of `CCCCCCCCCCC1CO1` (stereo not given) it was “inactive”; in that of `CO`, “inactive”; in that of `COC(=O)C1=C(C)NC(C)=C(C(=O)OCC(C)=O)C1c1ccccc1[N+](=O)[O-]` (stereo not given), “inactive”. Take `CCCCNc1ccccc1`: the compound was called inactive. Still for that read-out and setting: in the case of `Oc1cc(O)c2c(c1)O[C@H](c1ccc(O)c(O)c1)[C@H](O)C2` it was “inactive”. For the compound `O=C(O)C(O)[C@H](O)[C@@H](O)[C@H](O)[C@H](O)CO` (stereo not given in full), the compound was classed as inactive.

Regarding `CC(C)c1cccc(C(C)C)c1N`, the call was inactive.

For `CC(C)[C@H](N)C(=O)OCCOCn1cnc2c(=O)[nH]c(N)nc21`, the result was inactive. With `c1ccc(SCCSc2ccccc2)cc1`, the result was inactive. `O=Cc1ccccc1[N+](=O)[O-]`: the compound was called inactive. Still for that read-out and setting: in the case of `C=C(C)C(=O)NCCCN(C)C` it was “inactive”. Regarding `CN(C)CCn1nnnc1SCC1=C(C(=O)O)N2C(=O)[C@@H](NC(=O)Cc3csc(N)n3)[C@H]2SC1`, the compound was classed as inactive.

For the compound `C=C(C)C(=O)OCCC(C)OC(=O)C(=C)C` (stereo not given), the compound was called inactive. On to `O=C1CC2(CCCC2)CC(=O)N1`, for which the result was inactive. Same read-out and setting: the value for `Nc1nc(F)nc2c1ncn2[C@@H]1O[C@H](CO)[C@@H](O)[C@@H]1O` was “inactive”. Consider `O=C(O)/C=C/c1ccc(/C=C/C(=O)O)cc1`, for which the outcome was inactive.

For the compound `OCc1ccccn1`, the compound was called inactive. As for `COc1cc(CCC(C)=O)ccc1O`, the outcome was inactive.

With `Nc1ccc2cc(S(=O)(=O)O)ccc2c1`, the compound was called inactive.

With `Cn1cnc2c(=O)[nH]c(N)nc21`, the call was inactive. On to `C#CC(O)CCCCC` (stereo not given), for which the outcome was inactive.

In the case of `COc1cc(C)cc(O)c1`, the compound was classed as inactive. Turning to `O=[N+]([O-])c1ccc(Oc2ccc([N+](=O)[O-])cc2)cc1`, the result was inactive. As for `C[C@H]1O[C@@H](n2cc(F)c(=O)[nH]c2=O)[C@H](O)[C@@H]1O`, the compound was classed as inactive. On the same count and under the same terms, in the case of `CC(C=O)Cc1ccc(C(C)C)cc1` (stereo not given) it was “inactive”.
